# In all, about 33,000 sequences were measured (“E-score (-0.5 to 0.5)”: median about -0.035, highest 2% from about 0.35 on). Only a selection was taken, and the highest values are over-represented in it overall.
# Target: T1, Pdr3 (UniProt P33200)
# T1 sequence: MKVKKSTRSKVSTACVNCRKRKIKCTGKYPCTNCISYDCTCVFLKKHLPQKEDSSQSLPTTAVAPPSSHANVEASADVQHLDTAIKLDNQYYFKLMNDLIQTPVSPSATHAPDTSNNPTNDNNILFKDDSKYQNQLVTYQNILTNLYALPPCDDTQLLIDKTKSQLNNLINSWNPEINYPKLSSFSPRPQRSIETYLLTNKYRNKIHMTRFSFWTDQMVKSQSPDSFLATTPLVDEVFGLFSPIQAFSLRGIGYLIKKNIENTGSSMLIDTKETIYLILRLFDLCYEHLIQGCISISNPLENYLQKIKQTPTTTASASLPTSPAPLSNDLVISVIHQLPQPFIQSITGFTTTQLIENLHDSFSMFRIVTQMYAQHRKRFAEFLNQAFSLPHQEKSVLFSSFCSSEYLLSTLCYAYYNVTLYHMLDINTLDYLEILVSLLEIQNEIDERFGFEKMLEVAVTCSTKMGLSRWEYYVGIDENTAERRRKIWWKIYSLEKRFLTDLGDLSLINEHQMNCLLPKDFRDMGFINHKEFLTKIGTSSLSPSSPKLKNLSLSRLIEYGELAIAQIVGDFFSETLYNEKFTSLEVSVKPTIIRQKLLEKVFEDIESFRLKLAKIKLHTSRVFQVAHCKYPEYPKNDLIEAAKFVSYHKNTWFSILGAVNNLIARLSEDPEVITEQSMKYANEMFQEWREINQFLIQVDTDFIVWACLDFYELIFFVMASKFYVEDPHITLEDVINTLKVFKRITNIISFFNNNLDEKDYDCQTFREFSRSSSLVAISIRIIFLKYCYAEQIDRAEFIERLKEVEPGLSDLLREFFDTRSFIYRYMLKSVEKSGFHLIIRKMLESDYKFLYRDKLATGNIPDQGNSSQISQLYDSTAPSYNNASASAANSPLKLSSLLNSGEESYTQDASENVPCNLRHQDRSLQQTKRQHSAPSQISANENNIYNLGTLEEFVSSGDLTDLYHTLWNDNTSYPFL
# Assay: PBM E-score (8-mer binding enrichment) (E-score (-0.5 to 0.5)); higher = stronger / more preferred TF binding
# Details: protein concentration: 200 nM; construct: GST-full length
# Experimental: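 Universal 'all 10-mer' protein binding microarrays (Agilent AMADID 015681) probed with GST-tagged S. cerevisiae TFs (full-length or DBD) made by in vitro transcription/translation (PURExpress), about 100-200 nM. Bound TF was detected with fluorescent anti-GST. Each ungapped 8-mer (which stands for itself and its reverse complement) is scored by the PBM enrichment score (E-score), a modified Wilcoxon-Mann-Whitney statistic from -0.5 to +0.5, computed with the Universal PBM Analysis Suite. Scale: above 0.35 generally sequence-specific binding.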
row,Sequence,PBM E-score
1,ATCACGGC,0.218
2,GGGAACAA,0.188
3,CGCGGTGC,0.172
4,AACGGAAA,0.464
5,AGGAATTC,-0.00951
6,ATCAGCGC,0.207
7,CGGCACAA,0.121
8,AGGGTGTG,-0.0975
9,ATCAACGG,0.247
10,GCCTGGCC,0.00694
11,AGCGGCGC,0.137
12,TCGGACGA,0.233
13,CCGACGGC,0.237
14,AGGAAAAG,0.0387
15,AGGTGTGA,-0.138
16,CCGGCGGC,0.325
17,TATACGGA,0.221
18,CAGGGGGA,-0.286
19,CGCCTCAC,0.152
20,CCACCCGA,0.216
21,CGTTCCTA,-0.0878
22,CCAGGAAA,-0.0248
23,GCCGGACC,0.303
24,ACGGATCG,0.236
25,CGCGAGGA,0.135

row,Sequence,PBM E-score
1,GGGATCAC,-0.0461
2,AGAGGATG,0.0386
3,CACGGAGC,0.374
4,CCGCCACC,0.0657
5,GGCTAAGA,-0.0826
6,GAGGTCAC,-0.0512
7,CGAGCGCG,0.273
8,CGCTATCA,0.0421
9,ACAGTGAC,0.0756
10,TGGAACAA,-0.0164
11,ATACTCCC,0.127
12,ATCGGAAG,0.359
13,CGAGCTGA,0.143
14,CTGGCCAA,0.0275
15,CCCGTGGA,0.395
16,AGTCTTAG,-0.224
17,ATAACGGA,0.386
18,ATATCCCA,0.229
19,CTGTTGAC,-0.162
20,CACCGGGG,0.0593
21,CGCGGACG,0.342
22,AATCCGGA,0.455
23,CCCCGGCC,0.0967
24,CTAACGGA,0.389
25,GTCGGCGA,-0.0361

row,Sequence,PBM E-score
1,ACACAGTC,-0.0508
2,ATCCCCCG,0.278
3,AGACGGAT,0.249
4,GGGTTGAC,0.0502
5,CATCCCGC,0.315
6,CAATCATG,-0.189
7,GCGGAACC,0.482
8,AACGCAGG,-0.0195
9,TGGAATAA,-0.00691
10,ATTAGGGG,-0.0731
11,TGAACGAA,-0.195
12,GCACCGGA,0.377
13,GATACGGC,0.014
14,CAGATAGC,-0.0206
15,GGTCCGCA,0.28
16,TGGCGGAA,0.359
17,AACCCGCC,0.165
18,AGGAACGC,-0.00648
19,GACGGAAC,0.475
20,CGGAATCC,0.461
21,CCCAAGAA,-0.0373
22,CGGCCGGA,0.396
23,GATTCCGA,0.454
24,ACGGAAAT,0.452
25,AGGAAGGC,-0.185

row,Sequence,PBM E-score
1,CTCGGCAG,0.219
2,AGAGCGGA,0.229
3,CAGATCTA,-0.337
4,CCAGACCG,0.0829
5,CCTGGCCA,-0.107
6,AAGATGAC,-0.202
7,GAAAACTA,0.0457
8,ATCCGGCC,0.403
9,CACGGAGA,0.372
10,AATAGCGT,0.0358
11,AGTTGCCG,0.196
12,ACGAATAT,0.0203
13,ACGCGGTC,0.181
14,ACATATCT,0.0252
15,GCCGGCGA,0.36
16,ATTCCGTA,0.417
17,ATCGGAAA,0.407
18,AGGAAGAC,-0.246
19,ACCTTCCG,0.394
20,ATCTGGTC,-0.051
21,GATTTCCC,0.143
22,TAAGCACA,0.108
23,GTGGGAAC,-0.0738
24,GAAGGAAC,0.0934
25,CGATTTCA,-0.0484

row,Sequence,PBM E-score
1,AGATCCGA,0.169
2,GTCCGGAC,0.481
3,GGCGGATA,0.287
4,GTTGCGGA,0.236
5,CGGGGATA,0.33
6,GCCCGGGA,0.393
7,CGAACCGA,0.15
8,GGGGCGGA,0.359
9,ACGCCTGA,-0.148
10,AGCGGGAC,0.185
11,CTGAGGAC,-0.0292
12,GGTTCCGA,0.476
13,ACCGGTTG,0.208
14,CGGCAGCC,0.358
15,ACGGGCCA,0.117
16,ACCTGACT,-0.131
17,AGGAAAAC,0.0846
18,TCCCGTAA,0.0877
19,AATGGAGG,0.0106
20,AAAATAAG,-0.194
21,ACCCGGCT,0.24
22,TAAGCGTA,-0.311
23,TATTCCCA,0.0626
24,AGCATTCA,-0.0565
25,CATCCCCA,-0.0591

row,Sequence,PBM E-score
1,CATTCGGC,0.145
2,CAATCCCA,-0.105
3,ACTCCGGG,0.369
4,CTAAGATC,-0.0406
5,GAATAGGA,0.0694
6,CCGGGACA,0.376
7,CTGCGGGC,0.218
8,GATCCGGA,0.437
9,GAGGAACA,0.147
10,ACGTTCCA,0.0623
11,ACGACGGA,0.328
12,CGATCCCC,0.0699
13,CTCAACTA,-0.0622
14,CCGGAACC,0.476
15,CTTGACTA,-0.119
16,CGCGCTCC,0.308
17,TTCCGAAA,0.41
18,AGGAGAAT,-0.00643
19,GGCCAAGA,-0.176
20,CTCGCGGC,0.171
21,CCGATGGC,0.175
22,ATTCCAGC,0.0377
23,CTTCACAC,-0.201
24,TTCCCCAA,-0.0249
25,ATTTCCGA,0.338

row,Sequence,PBM E-score
1,CGCTTAAC,0.0421
2,CATTTCCC,0.203
3,GATCCACC,-0.0343
4,CATTCCCG,0.274
5,TGCCGGCA,0.385
6,AAATGATG,0.133
7,ACTGGGCG,-0.018
8,CCGGTCCC,0.312
9,AGGATCCC,0.152
10,CAGTTCCC,0.342
11,CATGCCGC,0.345
12,CCGTCTAG,0.178
13,ACCGCGCG,0.397
14,ACGGACTC,0.205
15,CACGGGAG,0.0682
16,GGGAAATA,0.0401
17,CTCTTCAG,-0.243
18,AGCTCCGG,0.389
19,CCGAACAG,0.0662
20,CGAACTCG,0.17
21,AACGGGAA,0.354
22,CAAGGAAA,0.00732

# Source: the supplement of paper PMC3334620
